# Sampled rows, rich in hits. Any-hit rate of the full collection: about 1.1%.
# CIT2-GFP yeast: yeast TOR pathway CIT2-GFP modulation; S. cerevisiae CIT2-GFP strain, flow cytometry, 3 h; 100 means same as DMSO wells; 320,000 tested, 0.065% active; GFP response vs DMSO, % at 10 µM;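 active = GFP response relative to DMSO above a set limit, near the screen mean plus 3 SD, cut at about 150% in these data; inconclusive = Fewer than 70 cells measured for a yeast strain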;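 note: ratio of well median GFP fluorescence to mean of DMSO wells on the plate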
# VLA-4 inh: inhibition in a human VLA-4 binding assay; VLA-4 expressing cells, ligand binding flow cytometry; inhibition, % (about 7 µM as worked out from the volumes in the protocol); 330,000 tested, 0.2% active; AID 2557; in the data active = inhibition above about 50%
# AGP1-GFP MLPCN: alters AGP1-GFP fluorescence in TOR pathway yeast screen; S. cerevisiae AGP1-GFP multiplex flow cytometry, 3 h; GFP as percent of DMSO wells; 320,000 tested, 0.02% active; GFP response vs DMSO, % at 10 µM; AID 2066;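 active = GFP response relative to DMSO above a set limit, near screen average plus 3 SD, cut at about 150% in these data; inconclusive = fewer than 70 cells counted for the yeast strain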;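 note: median GFP channel fluorescence of the gated AGP1 strain per well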
# RPL19A TOR yeast: alters RPL19A-GFP fluorescence in TOR pathway yeast screen; S. cerevisiae RPL19A-GFP strain, flow cytometry, 3 h; active compounds read low; percent response vs DMSO, % at 10 µM; 330,000 tested, 0.3% active;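 active = percent response vs DMSO below 50%; inconclusive = fewer than 70 events counted for the yeast strain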;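 note: median channel GFP fluorescence of the barcoded RPL19A-GFP strain; ratio of sample median GFP to plate DMSO average so 100% = DMSO; lower means less RPL19A-GFP as with rapamycin TOR inhibition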
# MEP2 TOR yeast: alters MEP2-GFP fluorescence in TOR pathway yeast screen; S. cerevisiae MEP2-GFP strain, flow cytometry GFP, 3 h; 100% = DMSO control level; GFP response vs DMSO, % at 10 µM; 330,000 tested, 0.51% active; AID 2016;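 active = GFP response versus DMSO above a set limit, roughly screen mean plus 3 SD, cut at about 180% in these data; inconclusive = fewer than 70 cells counted for a yeast strain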;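 note: median GFP fluorescence of the barcode-gated MEP2-GFP cells per well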
# LAP4 TOR yeast: modulators of TOR pathway LAP4-GFP in S. cerevisiae; S. cerevisiae LAP4-GFP multiplex, flow cytometry GFP, 3 h; median GFP as percent of DMSO wells; GFP response vs DMSO, % at 10 µM; 320,000 tested, 0.34% active;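 active = GFP response vs DMSO above a set limit, about the screen mean plus 3 SD, cut at about 150% in these data; inconclusive = under 70 cell events counted for the yeast strain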
# The depositor's hits bear a star; ? = inconclusive; . = no result shown; ! = not active in a repeat; [ ] = another dose, or the depositor's remark.
SMILES,CIT2-GFP yeast,VLA-4 inh,AGP1-GFP MLPCN,RPL19A TOR yeast,MEP2 TOR yeast,LAP4 TOR yeast
O=C(NCCCN1CCCCC1)C1CCN(S(=O)(=O)N2CCC3(CC2)OCCO3)CC1,?,-1.6,?,35.6*[may fluoresce violet],153.7,90.0
COc1ccc(OC)c(NC(=S)N2c3ccccc3CC2C)c1 (centres undefined),91.8,10.1,72.8,94.3,93.6,80.4
COc1cccc(C#Cc2c(CO)[nH]c3ccccc23)c1,94.4,0.0,96.6,96.1,87.4,100.7
Cc1cc(C)nc(N/N=C/c2sccc2C)n1,107.8,-0.8,101.1,99.7,101.4,99.8
Cc1nnc(NC(=O)c2ccc(F)c(S(=O)(=O)N3CCCCC3)c2)s1,85.9,2.4,85.7,102.0,94.1,69.0
CC1CC(=O)Nc2ccccc2N1C(=O)COc1ccc2ccccc2c1 (centres undefined),100.4,17.4,97.7,92.6,100.3,90.0
CCn1c2ccccc2c2cc(/C=N/n3cn[nH]c3=S)ccc21,82.7,-11.6,90.5,89.9,86.8,159.9*
COC(=O)c1c(C(=O)OC)c(-c2ccccc2)n2c1CS(=O)C2 (centres undefined),?,-8.7,?,41.0*[may fluoresce violet],355.1*[may fluoresce violet],100.4
COc1ccc(NC(=O)Cn2nnc(-c3ccccc3NC(=O)c3ccco3)n2)cc1,102.7,11.4,103.5,94.9,98.8,92.1
COc1ccc(C(=O)COC(=O)CCN2C(=O)C3C4C=CC(C5CC45)C3C2=O)cc1 (centres undefined),98.9,-4.3,88.0,96.0,99.7,83.8
CCNC(=O)C(C)Sc1ccc(Cl)cc1 (centres undefined),?,32.4,?,48.4*[may fluoresce violet],351.4*[may fluoresce violet],87.8
Cc1c(NC(=O)Nc2ccc3c(c2)OCO3)c(=O)n(-c2ccccc2)n1C,111.9,6.3,160.7*,93.0,224.5*,260.1*
Cc1cc(C)cc(N(C(=O)c2csnn2)C(C(=O)NC2CCCC2)c2cccnc2)c1 (centres undefined),?,-8.5,16.7,57.2,183.8*[may fluoresce violet],91.8
C#CCOCCOCCOCCNc1nc(N2CCN(C(=O)CCCCCCCCCCNC(=O)[C@H]([C@@H](C)CC)n3cc(CCCCN=C(N)N)nn3)CC2)nc(N2CCN(C(=O)CCCCCCCCCCNC(=O)[C@H](CCCN=C(N)N)n3cc(C[C@@H](C)CC)nn3)CC2)n1,96.5,-1.9,93.4,74.7,105.9,164.9*
N=c1c(C(=O)NCc2ccco2)cc2c(=O)n3ccccc3nc2n1C1CCCC1,?,0.0,81.4,58.7,269.1*[may fluoresce violet],89.0
CCCc1cc(=O)oc2cc(C)cc(OCC(=O)Nc3ccc(CN4CCOCC4)cc3)c12,?,2.5,?,27.8*[may fluoresce violet],271.3*[may fluoresce violet],60.6
CSc1nnc(Cc2cc(=O)[nH]c(=O)[nH]2)n1-c1cccc(C)c1,?,17.7,17.1,53.1,225.4*[may fluoresce violet],95.8
CSc1ccc(NC(=O)N2CCN(c3nc4ccccc4s3)CC2)cc1,?,-1.9,?,59.7,212.2*[may fluoresce violet],94.0
Cc1ccccc1C(=O)N1CCC(C(=O)Nc2nccs2)CC1,92.4,-18.7,98.9,97.9,97.7,112.1
CCCCC[C@H](O)/C=C/[C@@H]1[C@@H](CCCCCCC(=O)O)[C@@H](O)C[C@H]1O,101.2,44.5,109.5,80.9,150.0,175.3*
Cc1cc(Nc2cccc(Cl)c2)nc(-c2ccccc2O)n1,102.1,-0.5,93.9,101.8,102.2,87.2
CC1=CN2C(=NC(=O)CC2(C)C(=O)N(CC(=O)NC2CCCC2)c2ccccc2C)C=C1 (centres undefined),.,-1.8,?,35.6*[may fluoresce violet],285.3*[may fluoresce violet],90.7
CN(Cc1ccccc1)C(=O)CCCn1c(=O)c2cccn2c2cccnc21,101.7,18.1,102.2,101.6,104.2,103.4
COCCC(=O)N1CCC(Oc2ccc(C(=O)N3CCCCC3COC)cc2)CC1 (centres undefined),95.6,6.1,103.1,98.8,96.0,95.0
COc1ccc(NC(=O)Nc2cccc3c2O[C@H](CN(C)Cc2ccc(-c4ccccc4)cc2)[C@@H](C)CN([C@H](C)CO)C3=O)cc1,82.8,-2.8,81.5,97.4,97.6,90.2
SMILES,CIT2-GFP yeast,VLA-4 inh,AGP1-GFP MLPCN,RPL19A TOR yeast,MEP2 TOR yeast,LAP4 TOR yeast
COC(=O)c1ccc(/C=C2/SC(=S)N(CCC(=O)NCCCN3CCOCC3)C2=O)cc1,?,-6.2,?,58.3,565.6*[may fluoresce violet],89.0
COc1ccc(CCC(=O)Nc2nccs2)cc1OC,?,6.8,21.7,47.5*[may fluoresce violet],198.1*[may fluoresce violet],94.2
CC(=O)c1cc(NC(=O)c2ccc(C)cc2)c(=O)oc1C,73.9,-8.3,.,78.6,85.6,166.0*
O=C1OCCN1C(=O)[C@H]1[C@H](c2ccc(F)cc2)C(c2ccc(F)cc2)=NN1c1ccc(Br)cc1,?,7.7,15.6,91.7,383.1*[may fluoresce violet],130.3
COc1ccccc1NC(=O)COC(=O)c1ccc([N+](=O)[O-])s1,?,-6.9,10.1,20.6*[may fluoresce violet],104.9,53.2
O=C(Nc1ccc2oc(-c3cccnc3)nc2c1)c1cc2ccccc2o1,96.9,4.7,94.5,97.7,119.1,107.7
CCOc1ccc(N(CC(=O)OC)S(=O)(=O)c2ccc(OC)c(OC)c2)cc1,?,-6.4,.,55.5,205.4*[may fluoresce violet],80.3
N#Cc1c(N)n(-c2cccc(C(=O)O)c2)c2nc3ccccc3nc12,?,-16.0,18.7,61.0,198.4*[may fluoresce violet],83.0
O=C(COC(=O)c1cccc(Cl)c1Cl)NC1CCCC1,98.9,6.0,100.5,105.5,110.2,99.3
Cc1ccc(NS(=O)(=O)c2ccc(-n3cccn3)cc2)cc1F,?,-2.6,?,13.9*[may fluoresce violet],145.9,75.8
Cn1c2ccc(F)cc2c2nc3ccccc3nc21,103.5,-1.8,94.7,99.9,103.0,77.0
Cc1ccccc1OCc1nc2ccccc2n1C,99.5,4.8,94.3,97.8,90.9,110.2
N#Cc1ccc(CN2CCN(C(=O)CNS(=O)(=O)c3ccc4c(c3)OCCCO4)CC2)cc1,83.1,-0.6,87.2,92.8,89.0,87.4
CC(=O)Nc1ccc(S(=O)(=O)N2CCN(C)CC2)cc1,?,0.7,15.4,57.7,210.4*[may fluoresce violet],86.2
CCN(CC)C(=O)c1nc[nH]c1C(=O)N1CCc2ccccc2C1,98.7,4.3,96.3,95.6,87.4,95.8
Cn1c(CBr)c(C(=O)c2ccc([N+](=O)[O-])cc2)c(=O)n(C)c1=O,?,-22.9,?,54.7,444.2*[may fluoresce violet],113.2

# Assay outcomes from PubChem.
